Data on 18 sequences can be found in the supplement of paper PMC12645437, “Orthogonal IMiD-Degron Pairs Induce Selective Protein Degradation in Cells” (ACS Chemical Biology, 2025).

In the test the target is T1, CRBN, Q96SW2.
T1 chain: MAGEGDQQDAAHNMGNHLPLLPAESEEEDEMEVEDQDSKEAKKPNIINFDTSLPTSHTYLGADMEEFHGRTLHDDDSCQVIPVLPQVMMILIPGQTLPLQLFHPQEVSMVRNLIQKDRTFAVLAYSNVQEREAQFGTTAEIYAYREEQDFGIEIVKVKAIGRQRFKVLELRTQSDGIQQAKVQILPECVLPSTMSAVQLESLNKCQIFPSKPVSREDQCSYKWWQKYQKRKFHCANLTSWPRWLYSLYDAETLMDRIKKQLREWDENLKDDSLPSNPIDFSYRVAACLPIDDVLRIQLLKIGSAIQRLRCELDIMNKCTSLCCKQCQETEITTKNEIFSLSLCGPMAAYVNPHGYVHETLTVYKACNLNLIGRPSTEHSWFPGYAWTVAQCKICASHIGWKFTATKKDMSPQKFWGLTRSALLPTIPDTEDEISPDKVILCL
Nature of the test: log2 fold change of degron read counts, EGFP-low vs EGFP+ sorted cells (limma voom), compound-induced degradation; higher = more compound-induced degradation of the degron-EGFP fusion; degrons are variants of IKZF1/3 zinc finger 2; compound dose not given here. To be noted: Jurkat, 18 h.

Where [1] appears, read: compound: compound 19 (5-tert-butyl-thalidomide).
[2] abbreviates: compound: compound 22 (5-morpholino-thalidomide).
The mark [3] stands for this setting: compound: compound 33 (diphenyl IMiD analogue).

Whole data set: some 8,300 sequences, median “log2 fold change of degron read counts, EGFP-low vs EGFP+ sorted cells (limma voom), compound-induced degradation” near -1.1, cut for the highest 2% near 3.2. What follows is part of a selection rich in the highest values, with near analogues and random picks from the rest.
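Note: pooled lentiviral library of zinc finger degron-EGFP fusions in mCherry-positive Jurkat cells, FACS-sorted after compound exposure, with degron abundance counted by next-generation sequencing.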

In the case of FQCPQCGAMFTQKGNLLRHIKL [46F_47Q_49P_50Q_52G_53A_54M_55F_67L_, Q9UKT9], the “log2 fold change of degron read counts” value runs as follows: under setting [1], -1.88; under setting [2], -0.122; under setting [3], 0.828; (compound: thalidomide) 2.53.
For LCCNQCGFMCTQKGNLLRHIKL [46L_47C_49N_50Q_52G_53F_54M_55C_67L_, Q9UKT9], the “log2 fold change of degron read counts” value is -1.73 under setting [1], -2.27 under setting [2], -1.57 under setting [3] and -1.43 (compound: thalidomide).
In the case of FVCDVCGAVFTQKGNLLRHIKL [46F_47V_49D_50V_52G_53A_54V_55F_67L_, Q9UKT9], the “log2 fold change of degron read counts” value was -2.2 under setting [1], -1.22 under setting [2], 0.29 under setting [3] and -0.895 (compound: thalidomide).
With FQCNQCGAYFTQKGNLLRHIKL [46F_47Q_49N_50Q_52G_53A_54Y_55F_67L_, Q9UKT9], the “log2 fold change of degron read counts” value under setting [1] was -2.89, the “log2 fold change of degron read counts” value under setting [2] is -2.26, the “log2 fold change of degron read counts” value under setting [3] is -1.84 and the “log2 fold change of degron read counts” value (compound: thalidomide) is -0.227.
FTCPQCGAQFTQKGNLLRHIKL [46F_47T_49P_50Q_52G_53A_54Q_55F_67L_, Q9UKT9]: the “log2 fold change of degron read counts” value is -2.03 under setting [1], 0.309 under setting [2], 1.83 under setting [3] and 1.07 (compound: thalidomide).
As to LECPICGFGCTQKGNLLRHIKL [46L_47E_49P_50I_52G_53F_54G_55C_67L_, Q9UKT9], the “log2 fold change of degron read counts” value is 0.698 under setting [1], -0.66 under setting [2], 1.1 under setting [3] and 2.27 (compound: thalidomide).
With FNCNQCGHVFTQKGNLLRHIKL [46F_47N_49N_50Q_52G_53H_54V_55F_67L_, Q9UKT9], the “log2 fold change of degron read counts” value runs as follows: under setting [1], -2.33; under setting [2], -2.54; under setting [3], -2.77; (compound: thalidomide) -2.34.
In the case of FECPICGHPFTQKGNLLRHIKL [46F_47E_49P_50I_52G_53H_54P_55F_67L_, Q9UKT9], the “log2 fold change of degron read counts” value under setting [1] is -2.51, the “log2 fold change of degron read counts” value under setting [2] is -2.54, the “log2 fold change of degron read counts” value under setting [3] was -0.989 and the “log2 fold change of degron read counts” value (compound: thalidomide) was -0.173.
Turning to FFCPICGHGFTQKGNLLRHIKL [46F_47F_49P_50I_52G_53H_54G_55F_67L_, Q9UKT9], the “log2 fold change of degron read counts” value is, setting by setting: under setting [1], -1.02; under setting [2], -1.29; under setting [3], -0.968; (compound: thalidomide) -1.48.
For the sequence FRCEICGAPFTQKGNLLRHIKL [46F_47R_49E_50I_52G_53A_54P_55F_67L_, Q9UKT9], the “log2 fold change of degron read counts” value reads like this: under setting [1], 3.62; under setting [2], 3.98; under setting [3], 3.31; (compound: thalidomide) 3.58.
Consider FLCEICGAPFTQKGNLLRHIKL [46F_47L_49E_50I_52G_53A_54P_55F_67L_, Q9UKT9], for which the “log2 fold change of degron read counts” value by setting is: under setting [1], 2.96; under setting [2], 2.82; under setting [3], 2.69; (compound: thalidomide) 3.17.
Consider FHCEICGAFFTQKGNLLRHIKL [46F_47H_49E_50I_52G_53A_54F_55F_67L_, Q9UKT9], for which the “log2 fold change of degron read counts” value is 0.885 under setting [1], -0.276 under setting [2], 0.198 under setting [3] and -1.2 (compound: thalidomide).
For the sequence FECEICGAPFTQKGNLLRHIKL [46F_47E_49E_50I_52G_53A_54P_55F_67L_, Q9UKT9], the “log2 fold change of degron read counts” value is 2.7 under setting [1], -0.51 under setting [2], 1.41 under setting [3] and 2.07 (compound: thalidomide).
Consider FDCEICGAPFTQKGNLLRHIKL [46F_47D_49E_50I_52G_53A_54P_55F_67L_, Q9UKT9], for which the “log2 fold change of degron read counts” value runs as follows: under setting [1], 2.21; under setting [2], 0.891; under setting [3], -0.242; (compound: thalidomide) 0.789.
Consider FTCEICGAPFTQKGNLLRHIKL [46F_47T_49E_50I_52G_53A_54P_55F_67L_, Q9UKT9], for which the “log2 fold change of degron read counts” value was 2.99 under setting [1], 3.21 under setting [2], 2.47 under setting [3] and 3.17 (compound: thalidomide).
As for FHCEICGAPFTQKGNLLRHIKL [46F_47H_49E_50I_52G_53A_54P_55F_67L_, Q9UKT9], the “log2 fold change of degron read counts” value is 4 under setting [1], 3.46 under setting [2], 2.38 under setting [3] and 1.9 (compound: thalidomide).
On the same counts, the results for FACEICGAPFTQKGNLLRHIKL [46F_47A_49E_50I_52G_53A_54P_55F_67L_, Q9UKT9] are 3.6, 2.51, 0.463 and 1.72.
As for FHCEICGADFTQKGNLLRHIKL [46F_47H_49E_50I_52G_53A_54D_55F_67L_, Q9UKT9], the “log2 fold change of degron read counts” value by setting is: under setting [1], -1.38; under setting [2], -3.23; under setting [3], -1.06; (compound: thalidomide) -2.34.
